This is part of a sample that, as a whole, favours compounds with a hit. Of some 83,000 tested, about 20% had one in any assay.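 Activity criterion: percent growth below 10, measured after cells in 96-well plates were exposed to a single compound concentration for 48 hours.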 Unmarked numbers belong to inactive results. The source made the active and inactive calls.

These results are taken from PubChem BioAssay (NCI).

The test system of the experiment is SK-MEL-28 melanoma. Nature of the experiment: NCI-60 one-dose screen, 48 h (100 = growth as untreated, 0 = no growth, -100 = all killed). The following applies: 10 µM unless noted.
With `O=C1NC(=O)c2c1c1c3cc(Br)ccc3[nH]c1c1oc3ccc(F)cc3c21`, the growth was -20.7% (active).
With `C#CCOc1ccc(/C=N/Nc2nc(-c3ccc(F)cc3)cs2)cc1OC`, the growth is 76.5%.
The same measure for `O=C1NC(=O)/C(=C/c2ccccc2OCc2cc3ccccc3nc2Cl)S1`: 102%; for `Cc1ccc(NCC(=O)Cn2cc(COc3ccc(C=Nc4cnc5ccccc5c4)cc3)nn2)cc1`: 112%; for `C/C(=N\N=C1/C(=O)Nc2ccccc21)c1ccc2c(c1)Nc1ccccc1S2`: 75%.
For `C/C(=N\N=C1/C(=O)Nc2ccc(Cl)cc21)c1ccc2c(c1)Nc1ccccc1S2`, the growth was -48.9% (active).
The same measure for `CCN(CC)c1ccnc(CNCCSC(c2ccccc2)(c2ccccc2)c2ccc(C)cc2)c1`: -97.5% (active).
The value for `Cc1cc2c(cc1Cl)C(=O)/C(=C/c1ccccc1)O2` was 49.9%; that for `COc1ccc(C(=O)/C=C/c2ccc(OCc3ccc(F)cc3)c(OC)c2)cc1OC` was 46.8%; that for `COc1cc(OC)c2c3nc4cc(C)c(C)cc4nc3n(CCN(C)C)c2c1` was 66.5%.
On to `N=C1N=C(SCc2nc3ccccc3[nH]2)NC(=O)/C1=C/c1ccc(Cl)cc1`, for which the growth was 110%.
The value for `COc1ccc(C2CC(c3ccc(S(=O)(=O)NCCNc4nc(Nc5ccc(F)cc5)nc(N(C)C)n4)cc3)=Nc3c(N)nc(N)nc3N2)cc1` (centres undefined) was 85.5%.
The value for `O=C(Cn1nc(-c2ccccc2)ccc1=O)N/N=C/c1ccc(N2CCOCC2)cc1` was 104%.
The same measure for `CC1(C)CC[C@]2(C(=O)O)CC[C@]3(C)C(=CCC4[C@@]5(C)C[C@@H](O)[C@@H]6OC(c7cccc(Br)c7)OC[C@@]6(C)C5CC[C@]43C)C2C1` (some centres undefined): 74.2%; for `COc1ccc(C(=O)/C=C/c2ccc(OCc3ccccc3)c(OC)c2)cc1OC`: 70.4%.
As to `O=C(N=Nc1c(O)[nH]c2ccc([N+](=O)[O-])cc12)c1ccc2nc(-c3ccccc3)[nH]c2c1`, the growth is 60.8%.
On to `C/C(=N\N=C\c1cc([N+](=O)[O-])ccc1Cl)c1ccc2c(c1)Nc1ccccc1S2`, for which the growth was 90.7%.
The value for `C=C1CCC2C3(C)COC(c4ccc(F)cc4)OC3CCC2(C)C1C/C=C1/C(=O)OCC1O` (centres undefined) was -70.3% (active); that for `CCCSc1nc(NCCc2c[nH]c3ccccc23)c(C#N)c(-c2ccc(OC)cc2)n1` was 71.4%.
The same measure for `N/C(=N\c1nc2ccccc2s1)NC(=O)Nc1ccccc1Br`: 28.5%.
For `O=C(Cn1c2c(sc1=O)[C@H]1[C@@H](O)[C@@H](O)[C@H](O)[C@@H]1CS2)N1CCOCC1`, the growth is 107%.
The same measure for `COC(=O)/C=C/c1cccc2c1C(=O)NC(C)(c1cc3ccccc3oc1=O)N2` (centres undefined): 75.4%.
Turning to `Brc1ccc(-c2n(Cc3ccc4ccccc4c3)c(-c3ccccc3)c(-c3ccccc3)[n+]2Cc2ccc3ccccc3c2)cc1`, the growth is -96.3% (active).
Consider `COc1ccc(NC(=O)Cn2c3c(sc2=O)[C@H]2[C@@H](O)[C@@H](O)[C@H](O)[C@@H]2CS3)cc1`, for which the growth is 103%.
Regarding `Cc1cc2nc3c4ccccc4n(CCCN(C)C)c3nc2cc1C`, the growth is -71.1% (active).
The value for `O=S(=O)(Nc1cccc(-n2cnc3cc(-c4ccc(O)cc4)ccc32)c1)C1CC1` was 43.6%; that for `CN(C)c1ccnc(CNCCSC2(c3ccc(C(F)(F)F)cc3)c3ccccc3C=Cc3ccccc32)c1` was -67.4% (active).
The value for `CN(C)c1nc(NCCNS(=O)(=O)c2ccc(C3=Nc4c(N)nc(N)nc4NC(c4ccc(C(F)(F)F)cc4)C3)cc2)nc(Nc2ccc(F)cc2)n1` (centres undefined) was 14%; that for `O=C(NN1C(=O)/C(=C/C=C/c2ccc([N+](=O)[O-])o2)SC1=S)c1ccc(Cl)cc1` was -99.7% (active).
The same measure for `COCOc1ccc2c(=O)c(C)c(C(=O)N[C@@H](Cc3ccccc3)C(O)C(=O)NCCc3ccc(OC)cc3)oc2c1` (some centres undefined): 124%; for `C#CCOc1cc(N(CC)CC)ccc1C(C(=O)NC(C)(C)C)N(C(=O)C1CCc2cc(F)ccc2O1)c1ccc(Br)cc1` (centres undefined): 80.2%.
In the case of `Cc1cc2nc3c4ccccc4n(CC4=NCCN4)c3nc2cc1C`, the growth was -93.5% (active).
Regarding `Cn1cc(-c2nc(N)nnc2-c2c[nH]c3ccc(F)cc23)c2cccnc21`, the growth was 75.1%.
The same measure for `COc1ccc(N2N=C(c3ccc4c(c3)OCO4)CC2c2cccc(NC(=O)CCNS(=O)(=O)c3ccc(Cl)cc3)c2)cc1` (centres undefined): 28.2%.
